Reference: PubChem BioAssay (NCATS)
Results filed as inconclusive are left out. The source made the active and inactive calls. Unless noted, calls come from the whole dose curve; as a rule, active = well fitted curve in the direction sought with a large enough effect; inconclusive = small, poorly fitted or top-dose-only effect, or another doubt; inactive = no such curve, though single readings can be large; an effect the other way counts as inactive or inconclusive.

Legend:
[1] = P-glycoprotein substrates identified in KB-3-1 adenocarcinoma cell line, qHTS therapeutic library screen (AID 1346986); note: nearly all actives have a fitted effect of over 60% in size
Outline: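 Viability read by CellTiter-Glo after 72 h compound exposure in dose-response of KB-3-1 and KB-8-5-11 (P-gp-high) cells. Hits needed AC50 < 10 uM, >50% maximum response and curve class -1.1 to -2.4. Cherry-picks retested ± tariquidar, including pcDNA/MDR-19 HEK-293 pair.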

[2] = qHTS to identify inhibitors of the type 1 interferon - major histocompatibility complex class I in skeletal muscle: primary screen against the NCATS Mechanism Interrogation Plate v5.0 (MIPE) Libary (AID 1347411);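 note: plate controls were vehicle for no effect and reference inhibitor for full effect; nearly all actives have a fitted effect of over 65% in size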
Outline: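 Luminescence from CRISPR HiBit-tagged endogenous HLA-B in human myoblasts reported MHC class I level after 24 h of IFN-beta (4 ng/ml) plus compound. Compounds ran as 11-point 1:3 series, top 46 uM final.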

[3] = Primary qHTS for inhibitors of nuclear receptor binding SET domain protein 2 (NSD2) in an RCH-ACV wild type WT cells (2C) (AID 1645877); note: nearly all actives have a fitted effect of over 70% in size
[4] = target: Glutathione peroxidase 1 (Homo sapiens) (UniProt P07203); assay: Primary qHTS Assay for Inhibitors of Recombinant Selenoprotein Glutathione Peroxidase 1 (GPX1) (AID 1845191); note: nearly all actives have a fitted effect of over 65% in size
Outline: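 NADPH consumption tracked by fluorescence at 340/450 nm between t=0 and t=15 min, room temperature. Final mix: 10 nM GPX1, 100 nM glutathione reductase, 1 mM GSH, 0.5 mM NADPH, 0.5 mM cumene hydroperoxide, 0.01% BSA; 30 min compound–enzyme preincubation.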

[5] = target: Phospholipid hydroperoxide glutathione peroxidase GPX4 (Homo sapiens) (UniProt P36969); assay: Primary qHTS Assay for Inhibitors of Recombinant Selenoprotein Glutathione Peroxidase 4 (GPX4) (AID 1845192); conditions: outcome: dose series up to 50 µM unless noted; note: series mostly up to about 50 µM; % is set by controls: 0 for no effect and ±100 for the full control effect; nearly all actives have a fitted effect of over 65% in size
Outline: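 NADPH consumption followed by fluorescence at 340/450 nm, t=0 and after 15 min at room temperature. Reaction started with cumene hydroperoxide (0.5 mM final) after 30 min compound–GPX4 preincubation; final 200 nM GPX4, 100 nM GR, 1 mM GSH, 0.5 mM NADPH.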

[6] = qHTS drug screen for cell cycle checkpoint inhibitors in PARPi-resistant BRCA-mutant ovarian cancer cell lines. (AID 1963452; calls by dose curve); conditions: PEO1/OlaR viability, CellTiter-Glo luminescence, 96 h, stronger effect = lower value
Outline: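 PEO1, PEO4 and PEO1/OlaR ovarian cancer cells, 600 per well, exposed 96 h at 37C to a dilution series. Viability read by CellTiter-Glo luminescence, normalized to DMSO and empty wells; activity summarized as Z-AUC.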

[7] = P-glycoprotein substrates identified in KB-8-5-11 adenocarcinoma cell line, qHTS therapeutic library screen (AID 1346987); note: nearly all actives have a fitted effect of over 65% in size
Outline: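 Compounds are pinned in dose-response onto KB-8-5-11 cells (500 cells/well, colchicine-free medium) and left 72 h at 37 degree C. CellTiter-Glo luminescence then yields AC50 values.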

[8] = system: Zika virus NS2B-NS3 protease; assay: Primary screen GU AMC qHTS for Zika virus inhibitors (AID 1347154);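 note: 0% = no-inhibitor control and -100% = no-enzyme control; nearly all actives have a fitted effect of over 70% in size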
Outline: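 Fluorogenic AMC-substrate cleavage by noncovalent NS2B-NS3 protease complex (25 nM, pH 8.0 Tris buffer with Tween 20) followed for 15 minutes at room temperature (~20% conversion). Percent inhibition from ex340/em450 signal change, fitted by 4-parameter Hill equation.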

[9] = Primary qHTS for small molecule stabilizers of the endoplasmic reticulum resident proteome: Secreted ER Calcium Modulated Protein (SERCaMP) assay (AID 1508630); note: % is set by controls: 0 for no effect and ±100 for the full control effect
Outline: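 The SH-SY5Y reporter protocol was run at 3 concentrations up to 38.3 uM (primary) or 11 concentrations (follow-up): 16 h compound, 100 nM thapsigargin for 4 h, then extracellular luciferase luminescence.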

[10] = Primary qHTS for inhibitors of nuclear receptor binding SET domain protein 2 (NSD2) in an isogenic RCH-ACV NSD2 p.E1099K mutant (9B) (AID 1645876); note: % is set by controls: 0 for no effect and ±100 for the full control effect; nearly all actives have a fitted effect of over 70% in size
[11] = Viability counterscreen for antagonist of constitutive androstane receptor (CAR) against the NCATS DSHEA and TCM libraries (AID 1794837);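 note: compound exposure lasted 24 h before viability reading; 0% is about no effect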
Outline: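 Cell viability, CellTiter-Fluor, Ex/Em 405/540 nm, 1 h at 37C. HepG2-CYP2B6-hCAR, 2,500 cells/well; cpds + CITCO 48 uM final (antagonist mode), 24 h, 37C/5% CO2.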

[12] = Viability counterscreen for agonist of constitutive androstane receptor (CAR) against the NCATS DSHEA and TCM libraries (AID 1794838); note: 0% is about no effect
Outline: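 Viability by CellTiter-Fluor fluorescence, 405/540 nm, after 1 h at 37C. HepG2-CYP2B6-hCAR cells were exposed 24 h to test substances in presence of 0.75 uM PK11195 (final).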

[13] = target: Nuclear receptor subfamily 1 group I member 3 (Homo sapiens) (UniProt Q14994); assay: Primary qHTS for agonist of constitutive androstane receptor (CAR) against the NCATS DSHEA and TCM libraries (AID 1794839);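 note: HepG2 cells expressing human CAR with a CYP2B6 reporter plus PK11195 antagonist; 0% is about no effect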
Outline: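 Luminescence from ONE-Glo luciferase was the agonist read-out in HepG2-CYP2B6-hCAR cells exposed 24 h to test substances. Wells also held the CAR antagonist PK11195 at 0.75 µM final. Viability was by CellTiter-Fluor fluorescence.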

[14] = HepG2 viability counterscreen (readout 2: ATP content) against the NCATS DSHEA and TCM libraries (AID 1794840); note: 0% is about no effect
Outline: (§1)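 1,000 HepG2 cells/well, 4 h attach; compounds ~24 h, 37C/5% CO2. Readout 1: GF-AFC 25 uM final, 30 min, fluorescence 380/510 nm. Readout 2: CellTiter-Glo, 30 min RT, luminescence.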

[15] = HepG2 viability counterscreen (readout 1: protease activity) against the NCATS DSHEA and TCM libraries (AID 1794841);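 note: cells exposed to compounds for about 24 h before the protease read; 0% is about no effect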
Outline: as §1

[16] = target: Cytochrome P450 2D6 (Homo sapiens) (UniProt P10635); assay: qHTS for inhibitors of CYP2D6 against the NCATS DSHEA and TCM libraries (AID 1919972); note: % is set by controls: 0 for no effect and ±100 for the full control effect
Outline: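 CYP2D6 enzyme with pro-luciferin substrate in manufacturer buffer (typically 100 mM KPO4), preincubated 15 min RT with substances (most at 19.5 nM upward); NADPH regeneration system (1x) started 30–45 min RT reaction; P450-Glo luminescence read after 30 min; quinidine as intraplate control.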

[17] = target: Cytochrome P450 2C9 (Homo sapiens) (UniProt P11712); assay: qHTS for inhibitors of CYP2C9 against the NCATS DSHEA and TCM libraries (AID 1919973); note: potency is the fitted concentration of half-maximal effect
Outline: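 Each CYP isoform and its pro-luciferin substrate, at isoform-specific final concentrations, were preincubated 15 min at RT with substances. NADPH regeneration solution (1x) started a 30-45 min reaction, and P450-Glo luminescence was read.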

[18] = KB-3-1 P-gp reporter qHTS against the NCATS DSHEA and TCM libraries (AID 1919975); note: 0% is about no effect
Outline: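 CellTiter-Glo luminescence viability readout; KB-3-1 parental cells, 500/well, attached ~4 h, then compound for ~72 h, 37C, 5% CO2. Bortezomib intraplate control.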

[19] = target: Cytochrome P450 1A2 (Homo sapiens) (UniProt P05177); assay: qHTS for inhibitors of CYPIA2 against the NCATS DSHEA and TCM libraries (AID 1919976); note: series mostly up to about 37 µM; % is set by controls: 0 for no effect and ±100 for the full control effect
Outline: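 Reaction started with 1x NADPH regeneration solution and run 30-45 min, room temperature, protected from light, after compounds sat 15 min with CYP1A2 and pro-luciferin substrate. P450-Glo detection gave luminescence; furafylline served as control.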

[20] = qHTS Counterscreen for compound interference against the NCATS DSHEA and TCM libraries (AID 1919978); conditions: firefly luciferase detection reagent interference, luminescence;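 note: compounds preincubated with 1 µM D-luciferin or buffer before detection reagent; % of control where 0% means no effect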
Outline: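 Luminescence counterscreen for detection-kit interference: compounds at 19.5 nM–39.8 uM final, 15 min RT with 1 uM D-luciferin or buffer only; detection reagent added, 30 min RT, then read.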

[21] = Dual reporter qHTS for agonist of Pregnane X Receptor (hPXR) against the NCATS DSHEA and TCM libraries: Fluorescence readout (AID 1920058); note: 0% is about no effect
Outline: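 Viability readout (CellTiter-Fluor, 405/540 nm, 1 h) from agonist-mode PXR dual reporter in hPXR-Luc HepG2 cells. Substances ~24 h, 37 °C, 5% CO2; rifampicin reference, tetraoctyl ammonium bromide cytotoxic control.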

[22] = target: Nuclear receptor subfamily 1 group I member 2 (Homo sapiens) (UniProt O75469); assay: Dual reporter qHTS for agonist of Pregnane X Receptor (hPXR) against the NCATS DSHEA and TCM libraries: Luminescence readout (AID 1920059); note: 0% is about no effect
Outline: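 Luminescent PXR reporter read (ONE-Glo) after a CellTiter-Fluor viability read, following 24 h, 37C treatment of HepG2 cells stably carrying hPXR-Luc.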

[23] = target: Nuclear receptor subfamily 1 group I member 2 (Homo sapiens) (UniProt O75469); assay: Dual reporter qHTS for antagonist of Pregnane X Receptor (hPXR) against the NCATS DSHEA and TCM libraries: Luminescence Readout (AID 1920060);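 note: HepG2 cells carrying hPXR luciferase reporter stimulated with rifampicin at 2 µM; 0% is about no effect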
Outline: (§2)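 HepG2 hPXR-Luc, 2000 cells/well, charcoal-stripped FBS medium; 5 h attach; RIF 2 uM final; 24 h 37C/5% CO2; CellTiter-Fluor 1 h, fluor 405/540; ONE-Glo 30 min RT, lum.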

[24] = Dual reporter qHTS for antagonist of Pregnane X Receptor (hPXR) against the NCATS DSHEA and TCM libraries: Fluorescence Readout (AID 1920061); note: 0% is about no effect
Outline: as §2

[25] = measured here: PEO1 parental Z-AUC

Chain of Glutathione peroxidase 1 (Homo sapiens) (P07203 whole entry, looked up): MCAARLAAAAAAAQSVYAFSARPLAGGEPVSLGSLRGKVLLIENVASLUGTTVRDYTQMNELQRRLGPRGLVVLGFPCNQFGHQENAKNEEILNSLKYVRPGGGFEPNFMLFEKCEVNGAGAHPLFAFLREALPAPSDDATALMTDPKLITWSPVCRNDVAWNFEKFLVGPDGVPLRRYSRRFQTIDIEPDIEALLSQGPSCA
Chain of Nuclear receptor subfamily 1 group I member 2 (Homo sapiens) (O75469 whole entry, looked up): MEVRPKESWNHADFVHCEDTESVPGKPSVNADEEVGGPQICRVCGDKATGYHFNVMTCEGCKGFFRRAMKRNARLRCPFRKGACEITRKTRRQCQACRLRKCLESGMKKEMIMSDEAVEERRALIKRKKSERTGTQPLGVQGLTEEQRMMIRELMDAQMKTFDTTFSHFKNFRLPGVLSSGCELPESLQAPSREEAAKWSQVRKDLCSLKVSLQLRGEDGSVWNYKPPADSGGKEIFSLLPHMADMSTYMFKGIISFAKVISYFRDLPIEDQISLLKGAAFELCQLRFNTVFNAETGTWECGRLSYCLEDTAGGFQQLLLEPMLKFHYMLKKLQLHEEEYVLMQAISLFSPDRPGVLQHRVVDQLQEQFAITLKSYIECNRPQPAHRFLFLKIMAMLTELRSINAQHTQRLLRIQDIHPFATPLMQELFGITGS
Chain of Cytochrome P450 1A2 (Homo sapiens) (P05177 whole entry, looked up): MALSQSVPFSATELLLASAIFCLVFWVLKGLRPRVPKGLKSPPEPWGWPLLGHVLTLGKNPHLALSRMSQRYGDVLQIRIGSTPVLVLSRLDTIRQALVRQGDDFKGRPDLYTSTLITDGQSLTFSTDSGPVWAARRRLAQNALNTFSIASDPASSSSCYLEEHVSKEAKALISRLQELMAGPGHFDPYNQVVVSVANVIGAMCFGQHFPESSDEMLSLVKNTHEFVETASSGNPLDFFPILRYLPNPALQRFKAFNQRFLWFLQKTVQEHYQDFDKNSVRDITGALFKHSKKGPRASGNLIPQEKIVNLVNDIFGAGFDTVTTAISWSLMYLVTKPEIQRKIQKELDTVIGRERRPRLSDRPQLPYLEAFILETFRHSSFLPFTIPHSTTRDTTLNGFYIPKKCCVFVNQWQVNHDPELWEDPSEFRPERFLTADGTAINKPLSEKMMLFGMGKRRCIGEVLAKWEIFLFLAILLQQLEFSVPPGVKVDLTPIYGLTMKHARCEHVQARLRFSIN
Chain of Phospholipid hydroperoxide glutathione peroxidase GPX4 (Homo sapiens) (P36969 whole entry, looked up): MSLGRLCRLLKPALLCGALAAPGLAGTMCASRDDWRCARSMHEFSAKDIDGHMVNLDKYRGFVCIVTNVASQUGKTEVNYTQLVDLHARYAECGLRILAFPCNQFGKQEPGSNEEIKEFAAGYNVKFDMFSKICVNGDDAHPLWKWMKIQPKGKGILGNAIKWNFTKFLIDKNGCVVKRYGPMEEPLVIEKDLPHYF
Chain of Cytochrome P450 2D6 (Homo sapiens) (P10635 whole entry, looked up): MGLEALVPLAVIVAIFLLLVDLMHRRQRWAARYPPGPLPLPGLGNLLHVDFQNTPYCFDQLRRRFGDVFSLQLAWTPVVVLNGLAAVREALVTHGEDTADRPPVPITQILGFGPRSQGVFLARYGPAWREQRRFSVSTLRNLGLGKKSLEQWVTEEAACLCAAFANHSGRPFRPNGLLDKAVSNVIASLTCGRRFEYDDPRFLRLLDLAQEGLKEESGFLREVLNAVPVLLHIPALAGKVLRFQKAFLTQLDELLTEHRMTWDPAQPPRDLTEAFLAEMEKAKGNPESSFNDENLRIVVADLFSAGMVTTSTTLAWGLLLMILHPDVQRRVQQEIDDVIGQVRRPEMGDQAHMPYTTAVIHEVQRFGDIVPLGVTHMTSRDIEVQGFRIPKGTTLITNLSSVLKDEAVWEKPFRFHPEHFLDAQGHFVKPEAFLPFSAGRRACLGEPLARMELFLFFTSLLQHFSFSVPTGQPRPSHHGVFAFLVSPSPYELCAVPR
Chain of Nuclear receptor subfamily 1 group I member 3 (Homo sapiens) (Q14994 whole entry, looked up): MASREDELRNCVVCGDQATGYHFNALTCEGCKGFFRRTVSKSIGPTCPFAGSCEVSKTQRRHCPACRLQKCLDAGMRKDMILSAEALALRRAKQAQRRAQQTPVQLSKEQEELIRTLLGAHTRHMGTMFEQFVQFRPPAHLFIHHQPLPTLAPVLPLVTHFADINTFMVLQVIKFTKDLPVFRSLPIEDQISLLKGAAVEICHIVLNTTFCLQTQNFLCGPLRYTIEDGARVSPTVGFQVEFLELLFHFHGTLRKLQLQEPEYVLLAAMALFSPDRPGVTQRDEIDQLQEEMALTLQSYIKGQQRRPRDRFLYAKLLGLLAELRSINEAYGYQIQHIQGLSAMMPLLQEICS
Chain of Cytochrome P450 2C9 (Homo sapiens) (P11712 whole entry, looked up, canonical isoform): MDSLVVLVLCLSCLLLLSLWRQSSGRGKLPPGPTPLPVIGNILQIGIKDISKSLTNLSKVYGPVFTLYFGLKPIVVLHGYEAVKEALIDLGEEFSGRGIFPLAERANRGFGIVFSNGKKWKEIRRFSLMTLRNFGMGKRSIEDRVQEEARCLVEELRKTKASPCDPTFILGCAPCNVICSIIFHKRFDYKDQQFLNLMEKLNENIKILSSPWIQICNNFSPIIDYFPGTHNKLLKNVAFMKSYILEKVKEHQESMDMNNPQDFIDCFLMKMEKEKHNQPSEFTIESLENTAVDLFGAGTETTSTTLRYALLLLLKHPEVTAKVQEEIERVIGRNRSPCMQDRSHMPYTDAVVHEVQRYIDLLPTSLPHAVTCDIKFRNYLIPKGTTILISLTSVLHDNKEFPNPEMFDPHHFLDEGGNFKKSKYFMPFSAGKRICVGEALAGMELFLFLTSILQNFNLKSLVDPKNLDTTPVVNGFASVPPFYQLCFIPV

CNC(=O)c1c(C)oc2cc(Oc3ncnc4cc(OC)c(OC)cc34)ccc12
-0.205: Z-AUC ([6]; measured here: PEO4 Z-AUC)
-0.16: Z-AUC [6, 25]
inactive: Potency [1] | Potency [2] | Potency [3] | Potency [4] | Potency [5] | Z-AUC [6] -0.474

CC(C)n1cnc2c(NCc3cccc(C(F)(F)F)c3)ncnc21
inactive: Potency [1] | Potency [4]

COc1cc2c(cc1OC)/C(=C/c1ccc(O)cc1)C(=O)N2
inactive: Potency [1] | Potency [7] | Potency [4]

c1ccc(-c2[nH]ncc2-c2ccnc3ccccc23)nc1
inactive: Potency [1] | Potency [8] | Potency [9] | Potency [10] | Potency [3] | Potency [4]

NC1CCCN(c2c(/C=C3\SC(=O)NC3=O)cccc2-c2ccccc2)C1 (stereo unspecified)
-0.352: Z-AUC [6, 25]
-1.12: Z-AUC ([6]; measured here: PEO4 Z-AUC)
inactive: Potency [1] | Potency [7] | Potency [4] | Z-AUC [6] -0.874

O=C(O[C@@H]1Cc2c(O)cc(O)cc2O[C@H]1c1cc(O)c(O)c(O)c1)c1cc(O)c(O)c(O)c1
active: Potency [17] 12.6 µM
inactive: Potency [1] | Potency [7] | outcome [11] | outcome [12] | outcome [13] | outcome [14] | outcome [15] | outcome [16] | outcome [18] | outcome [19] | max response [20] -4.04% | outcome [21] | outcome [22] | outcome [23] | outcome [24]
